# According to article PMC11006913:
# Residue numbers refer to the chain shown, from its start.
# Experiments:
# Experiment in all cases: PBM; 200 nM protein, PBS
# Settings in all cases: dsDNA, one strand shown
# HOXC10 [1] = target: HOXC10 (Homo sapiens, UniProt Q9NYD6 254-340)
# ALX1 [2] = target: ALX1 (Homo sapiens, UniProt Q15699 118-204, L144V)
# HOXD13 [3] = target: HOXD13 (Homo sapiens, UniProt P35453 263-343, T313R)
# ALX1 [4] = target: ALX1 (Homo sapiens, UniProt Q15699 118-204, L144R)
# HOXD13 [5] = target: HOXD13 (Homo sapiens, UniProt P35453 263-343)
# HOXC10 [6] = target: HOXC10 (Homo sapiens, UniProt Q9NYD6 254-340, K271E)
# HOXD13 [7] = target: HOXD13 (Homo sapiens, UniProt P35453 263-343, T313A)
# ALX1 [8] = target: ALX1 (Homo sapiens, UniProt Q15699 118-204)
# PAX4 [9] = target: T1, PAX4 (Homo sapiens, UniProt O43316 9-242, R200K)
# T1 sequence: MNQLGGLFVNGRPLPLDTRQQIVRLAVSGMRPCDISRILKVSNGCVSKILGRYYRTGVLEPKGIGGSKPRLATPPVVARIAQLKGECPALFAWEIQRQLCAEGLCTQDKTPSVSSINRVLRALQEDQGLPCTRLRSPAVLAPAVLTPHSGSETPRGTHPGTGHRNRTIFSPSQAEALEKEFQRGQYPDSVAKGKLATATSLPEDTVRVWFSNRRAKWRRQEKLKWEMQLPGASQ
# PAX4 [10] = target: T2, PAX4 (Homo sapiens, UniProt O43316 9-242)
# T2 sequence: T1 sequence with K192R
# PAX4 [11] = target: T3, PAX4 (Homo sapiens, UniProt O43316 9-242, R200Q)
# T3 sequence: T1 sequence with K192Q
# PAX4 [12] = target: T4, PAX4 (Homo sapiens, UniProt O43316 9-242, F177V)
# T4 sequence: T1 sequence with F169V, K192R
# PAX4 [13] = target: T5, PAX4 (Homo sapiens, UniProt O43316 9-242, F177Y)
# T5 sequence: T1 sequence with F169Y, K192R
# PAX4 [14] = target: T6, PAX4 (Homo sapiens, UniProt O43316 9-242, R227W)
# T6 sequence: T1 sequence with K192R, R219W
# ALX3 [15] = target: ALX3 (Homo sapiens, UniProt O95076 139-225, N203Q)
# ALX3 [16] = target: ALX3 (Homo sapiens, UniProt O95076 139-225)
# ALX3 [17] = target: ALX3 (Homo sapiens, UniProt O95076 139-225, L168Q)
# ALX3 [18] = target: ALX3 (Homo sapiens, UniProt O95076 139-225, L168V)
# ALX3 [19] = target: ALX3 (Homo sapiens, UniProt O95076 139-225, N203S)
# ALX4 [20] = target: ALX4 (Homo sapiens, UniProt Q9H161 200-286)
# ALX4 [21] = target: ALX4 (Homo sapiens, UniProt Q9H161 200-286, Q225E)
# PROP1 [22] = target: PROP1 (Homo sapiens, UniProt O75360 56-141)
# PROP1 [23] = target: PROP1 (Homo sapiens, UniProt O75360 56-141, R99H)
# PROP1 [24] = target: PROP1 (Homo sapiens, UniProt O75360 56-141, F88S)
# Chain of PROP1 (Homo sapiens, UniProt O75360 56-141, F88S) (O75360 56-141 F88S): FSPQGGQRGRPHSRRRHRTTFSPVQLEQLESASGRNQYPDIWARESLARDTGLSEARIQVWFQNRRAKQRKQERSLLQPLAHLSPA
# Chain of HOXD13 (Homo sapiens, UniProt P35453 263-343, T313R) (P35453 263-343 T313R): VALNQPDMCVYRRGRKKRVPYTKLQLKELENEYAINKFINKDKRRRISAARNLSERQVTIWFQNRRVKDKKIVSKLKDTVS
# Chain of HOXD13 (Homo sapiens, UniProt P35453 263-343, T313A) (P35453 263-343 T313A): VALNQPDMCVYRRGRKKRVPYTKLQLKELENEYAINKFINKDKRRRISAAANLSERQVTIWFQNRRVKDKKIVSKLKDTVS
# Chain of HOXC10 (Homo sapiens, UniProt Q9NYD6 254-340, K271E) (Q9NYD6 254-340 K271E): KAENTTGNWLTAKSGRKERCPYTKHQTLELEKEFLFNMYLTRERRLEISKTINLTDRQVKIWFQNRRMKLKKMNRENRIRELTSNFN
# Chain of HOXD13 (Homo sapiens, UniProt P35453 263-343) (P35453 263-343): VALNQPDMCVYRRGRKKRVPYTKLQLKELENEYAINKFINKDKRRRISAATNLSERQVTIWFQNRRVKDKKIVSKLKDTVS
# Chain of HOXC10 (Homo sapiens, UniProt Q9NYD6 254-340) (Q9NYD6 254-340): as the sequence (Q9NYD6 254-340 K271E) above, with E18K counted along it
# Chain of ALX3 (Homo sapiens, UniProt O95076 139-225, L168Q) (O95076 139-225 L168Q): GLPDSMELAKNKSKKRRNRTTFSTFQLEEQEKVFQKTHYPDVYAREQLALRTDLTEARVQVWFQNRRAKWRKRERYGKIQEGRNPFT
# Chain of ALX1 (Homo sapiens, UniProt Q15699 118-204, L144R) (Q15699 118-204 L144R): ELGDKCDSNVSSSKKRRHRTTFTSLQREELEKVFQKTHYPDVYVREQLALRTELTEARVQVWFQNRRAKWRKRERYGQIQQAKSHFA
# Chain of ALX4 (Homo sapiens, UniProt Q9H161 200-286) (Q9H161 200-286): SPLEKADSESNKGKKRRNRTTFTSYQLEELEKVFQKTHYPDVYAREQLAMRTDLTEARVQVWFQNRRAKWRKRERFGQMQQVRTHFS
# Chain of ALX4 (Homo sapiens, UniProt Q9H161 200-286, Q225E) (Q9H161 200-286 Q225E): as the sequence (Q9H161 200-286) above, with Q26E counted along it
# Chain of ALX1 (Homo sapiens, UniProt Q15699 118-204, L144V) (Q15699 118-204 L144V): as the sequence (Q15699 118-204 L144R) above, with R27V counted along it
# Chain of ALX3 (Homo sapiens, UniProt O95076 139-225) (O95076 139-225): as the sequence (O95076 139-225 L168Q) above, with Q30L counted along it
# Chain of PROP1 (Homo sapiens, UniProt O75360 56-141) (O75360 56-141): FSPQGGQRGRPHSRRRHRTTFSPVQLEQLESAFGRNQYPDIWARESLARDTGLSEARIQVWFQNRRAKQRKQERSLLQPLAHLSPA
# Chain of ALX3 (Homo sapiens, UniProt O95076 139-225, N203Q) (O95076 139-225 N203Q): as the sequence (O95076 139-225 L168Q) above, with Q30L, N65Q counted along it
# Chain of PROP1 (Homo sapiens, UniProt O75360 56-141, R99H) (O75360 56-141 R99H): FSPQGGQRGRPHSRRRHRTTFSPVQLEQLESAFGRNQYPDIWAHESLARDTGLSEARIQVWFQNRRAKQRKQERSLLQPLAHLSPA
# Chain of ALX3 (Homo sapiens, UniProt O95076 139-225, L168V) (O95076 139-225 L168V): as the sequence (O95076 139-225 L168Q) above, with Q30V counted along it
# Chain of ALX1 (Homo sapiens, UniProt Q15699 118-204) (Q15699 118-204): as the sequence (Q15699 118-204 L144R) above, with R27L counted along it
# Chain of ALX3 (Homo sapiens, UniProt O95076 139-225, N203S) (O95076 139-225 N203S): as the sequence (O95076 139-225 L168Q) above, with Q30L, N65S counted along it
sequence,measurement,setting,value
ATTTATAG,binding signal,HOXC10 [1],"12.2 upbm affinity estimate (log intensity, higher = more binding, comparable within an allelic series)"
same,binding signal,ALX1 [2],"8.9 upbm affinity estimate (log intensity, higher = more binding, comparable within an allelic series)"
same,binding signal,HOXD13 [3],"11.1 upbm affinity estimate (log intensity, higher = more binding, comparable within an allelic series)"
same,binding signal,ALX1 [4],"9.04 upbm affinity estimate (log intensity, higher = more binding, comparable within an allelic series)"
same,binding signal,HOXD13 [5],"12.1 upbm affinity estimate (log intensity, higher = more binding, comparable within an allelic series)"
same,binding signal,HOXC10 [6],"11.4 upbm affinity estimate (log intensity, higher = more binding, comparable within an allelic series)"
same,binding signal,HOXD13 [7],"11.9 upbm affinity estimate (log intensity, higher = more binding, comparable within an allelic series)"
same,binding signal,ALX1 [8],"9.11 upbm affinity estimate (log intensity, higher = more binding, comparable within an allelic series)"
GCACGTTA,binding signal,HOXC10 [1],"10.7 upbm affinity estimate (log intensity, higher = more binding, comparable within an allelic series)"
GTTTACGA,binding signal,HOXC10 [1],"12.2 upbm affinity estimate (log intensity, higher = more binding, comparable within an allelic series)"
same,binding signal,HOXD13 [3],"10.8 upbm affinity estimate (log intensity, higher = more binding, comparable within an allelic series)"
same,binding signal,HOXD13 [5],"12.1 upbm affinity estimate (log intensity, higher = more binding, comparable within an allelic series)"
same,binding signal,HOXC10 [6],"11.6 upbm affinity estimate (log intensity, higher = more binding, comparable within an allelic series)"
same,binding signal,HOXD13 [7],"11.9 upbm affinity estimate (log intensity, higher = more binding, comparable within an allelic series)"
CCCCACCG,binding signal,HOXC10 [1],"10.2 upbm affinity estimate (log intensity, higher = more binding, comparable within an allelic series)"
same,binding signal,PAX4 [9],"9.41 upbm affinity estimate (log intensity, higher = more binding, comparable within an allelic series)"
same,binding signal,PAX4 [10],"9.56 upbm affinity estimate (log intensity, higher = more binding, comparable within an allelic series)"
same,binding signal,PAX4 [11],"9.46 upbm affinity estimate (log intensity, higher = more binding, comparable within an allelic series)"
same,binding signal,PAX4 [12],"9.14 upbm affinity estimate (log intensity, higher = more binding, comparable within an allelic series)"
same,binding signal,HOXC10 [6],"10.1 upbm affinity estimate (log intensity, higher = more binding, comparable within an allelic series)"
same,binding signal,PAX4 [13],"9.27 upbm affinity estimate (log intensity, higher = more binding, comparable within an allelic series)"
same,binding signal,PAX4 [14],"9.33 upbm affinity estimate (log intensity, higher = more binding, comparable within an allelic series)"
AGCTGGCG,binding signal,HOXC10 [1],"9.96 upbm affinity estimate (log intensity, higher = more binding, comparable within an allelic series)"
same,binding signal,ALX3 [15],"7.77 upbm affinity estimate (log intensity, higher = more binding, comparable within an allelic series)"
same,binding signal,HOXC10 [6],"9.94 upbm affinity estimate (log intensity, higher = more binding, comparable within an allelic series)"
same,binding signal,ALX3 [16],"7.78 upbm affinity estimate (log intensity, higher = more binding, comparable within an allelic series)"
same,binding signal,ALX3 [17],"7.68 upbm affinity estimate (log intensity, higher = more binding, comparable within an allelic series)"
same,binding signal,ALX3 [18],"7.73 upbm affinity estimate (log intensity, higher = more binding, comparable within an allelic series)"
same,binding signal,ALX3 [19],"7.86 upbm affinity estimate (log intensity, higher = more binding, comparable within an allelic series)"
CTGGTGGC,binding signal,HOXC10 [1],"9.99 upbm affinity estimate (log intensity, higher = more binding, comparable within an allelic series)"
same,binding signal,ALX4 [20],"7.93 upbm affinity estimate (log intensity, higher = more binding, comparable within an allelic series)"
same,binding signal,ALX4 [21],"8.14 upbm affinity estimate (log intensity, higher = more binding, comparable within an allelic series)"
same,binding signal,HOXC10 [6],"10.1 upbm affinity estimate (log intensity, higher = more binding, comparable within an allelic series)"
AGCGGGGG,binding signal,HOXC10 [1],"10.1 upbm affinity estimate (log intensity, higher = more binding, comparable within an allelic series)"
same,binding signal,PAX4 [9],"9.03 upbm affinity estimate (log intensity, higher = more binding, comparable within an allelic series)"
same,binding signal,PAX4 [10],"9.24 upbm affinity estimate (log intensity, higher = more binding, comparable within an allelic series)"
same,binding signal,PAX4 [11],"9.17 upbm affinity estimate (log intensity, higher = more binding, comparable within an allelic series)"
same,binding signal,PAX4 [12],"9 upbm affinity estimate (log intensity, higher = more binding, comparable within an allelic series)"
same,binding signal,HOXC10 [6],"9.93 upbm affinity estimate (log intensity, higher = more binding, comparable within an allelic series)"
same,binding signal,PAX4 [13],"9.11 upbm affinity estimate (log intensity, higher = more binding, comparable within an allelic series)"
same,binding signal,PROP1 [22],"6.68 upbm affinity estimate (log intensity, higher = more binding, comparable within an allelic series)"
same,binding signal,PROP1 [23],"6.47 upbm affinity estimate (log intensity, higher = more binding, comparable within an allelic series)"
same,binding signal,PROP1 [24],"6.14 upbm affinity estimate (log intensity, higher = more binding, comparable within an allelic series)"
same,binding signal,PAX4 [14],"9.16 upbm affinity estimate (log intensity, higher = more binding, comparable within an allelic series)"
CCCCGGGC,binding signal,HOXC10 [1],"9.93 upbm affinity estimate (log intensity, higher = more binding, comparable within an allelic series)"
same,binding signal,HOXD13 [3],"9.37 upbm affinity estimate (log intensity, higher = more binding, comparable within an allelic series)"
same,binding signal,HOXD13 [5],"9.35 upbm affinity estimate (log intensity, higher = more binding, comparable within an allelic series)"
same,binding signal,HOXC10 [6],"9.89 upbm affinity estimate (log intensity, higher = more binding, comparable within an allelic series)"
same,binding signal,HOXD13 [7],"9.35 upbm affinity estimate (log intensity, higher = more binding, comparable within an allelic series)"
AAATGGTA,binding signal,HOXC10 [1],"10.9 upbm affinity estimate (log intensity, higher = more binding, comparable within an allelic series)"
